# According to PubChem BioAssay (NCATS):
# “And” between values parts separate entries of the source, which are not always exact repeats. Equal values may be shown once. Inconclusive results are not listed. Where a call stands in place of a potency, no number is given. The source made the active and inactive calls. Unless noted, the call rests on the fitted dose curve; in most records, active means well fitted curve in the direction sought with a large enough effect; inconclusive means small, poorly fitted or top-dose-only effect, or another doubt; inactive means no such curve, though single readings can be large; an effect the other way counts as inactive or inconclusive. Where a SMILES comes first, the peptide text is derived from it. [ ]: non-standard residue; d: D form. pGlu = O=C1CC[C@@H](C(=O)O)N1; Thz = O=C(O)[C@@H]1CSCN1
# Assays:
# [1] = qHTS assay for measurement of the activity of small molecule inhibitors on Zika virus induced Caspase-3 activity in human astrocytoma cells (AID 1224859)
# Method in brief: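 Percent inhibition of virus-induced caspase-3/7 signal is calculated against uninfected and ZIKV-infected control cells. Cells are SNB-19, infected at 2 FFU/cell for 6 h after 1 h compound exposure.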
# [2] = NS1 protein of Zika virus - qHTS assay to identify small molecule inhibitors in human HEK 293 cells (AID 1347053); further: nearly all actives have a fitted effect of over 55% in size; further: potency means the concentration at half of the fitted maximal effect
# Method in brief: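 Compound-treated (1 h pre-infection) HEK 293 cells infected with ZIKV MR766, MOI = 0.5; after 24 h at 37 C, NS1 read by TR-FRET; data normalized to uninfected and infected controls.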
# [3] = qHTS of pediatric cancer cell lines to identify multiple opportunities for drug repurposing: Primary screen for TC32 cells (AID 1347089); further: nearly all actives have a fitted effect of over 60% in size
# Method in brief: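 Luminescent CellTiter-Glo read-out of metabolically active TC32 cells after 48 h compound exposure. Primary: MIPE 11-point, 0.78 nM–46 µM; NPC 8-point, 0.59 nM–46 µM. Confirmatory: 11-point dilutions.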
# [4] = qHTS of pediatric cancer cell lines to identify multiple opportunities for drug repurposing: Primary screen for DAOY cells (AID 1347090); further: series mostly up to about 46 µM; nearly all actives have a fitted effect of over 55% in size
# Method in brief: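 Viability measured as metabolically active cells via CellTiter-Glo luminescence following 48 hours of compound exposure, 11-point dilutions in confirmatory testing. 500-1,000 cells/well plated 5 hours before dosing; controls were DMSO and 2.3 µM bortezomib.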
# [5] = target: T1, Tyrosine-protein phosphatase non-receptor type substrate 1 (Homo sapiens) + Leukocyte surface antigen CD47 (Homo sapiens) (UniProt P78324+Q08722); test: CD47-SIRPalpha protein protein interaction - LANCE assay qHTS validation (AID 1347057; active means well fitted curve in the direction sought with a large enough effect in the signal ratio, with a control signal flat, not every such curve was filed as active; the % refers to the signal ratio; further: series mostly up to about 38 µM)
# T1 sequence (P78324 whole entry, looked up, the tested form may be a part): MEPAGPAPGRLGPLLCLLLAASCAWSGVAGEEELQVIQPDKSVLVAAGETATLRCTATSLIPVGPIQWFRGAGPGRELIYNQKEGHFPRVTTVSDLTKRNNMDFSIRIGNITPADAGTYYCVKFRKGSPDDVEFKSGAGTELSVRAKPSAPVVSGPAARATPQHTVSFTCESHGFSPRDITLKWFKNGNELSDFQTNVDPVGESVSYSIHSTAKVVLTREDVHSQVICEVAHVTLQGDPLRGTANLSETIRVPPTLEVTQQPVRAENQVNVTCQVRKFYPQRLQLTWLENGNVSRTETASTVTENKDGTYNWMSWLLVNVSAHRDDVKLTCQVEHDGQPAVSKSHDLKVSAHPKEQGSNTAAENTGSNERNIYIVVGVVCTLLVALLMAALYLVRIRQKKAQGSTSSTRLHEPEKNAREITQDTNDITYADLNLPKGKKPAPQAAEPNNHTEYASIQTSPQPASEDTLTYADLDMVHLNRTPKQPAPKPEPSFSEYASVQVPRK
# T1 sequence (Q08722 whole entry, looked up, the tested form may be a part): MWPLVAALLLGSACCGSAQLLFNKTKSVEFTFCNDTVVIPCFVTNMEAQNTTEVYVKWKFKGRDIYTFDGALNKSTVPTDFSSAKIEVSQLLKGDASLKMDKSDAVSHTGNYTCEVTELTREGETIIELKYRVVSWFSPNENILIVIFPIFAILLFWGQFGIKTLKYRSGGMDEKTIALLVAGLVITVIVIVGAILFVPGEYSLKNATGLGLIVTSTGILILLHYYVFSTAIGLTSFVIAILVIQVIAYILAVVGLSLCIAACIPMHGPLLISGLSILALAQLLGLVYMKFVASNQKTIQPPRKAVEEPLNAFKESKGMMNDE
# Method in brief: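 Inhibition of soluble CD47/SIRPalpha ectodomain association by titrated compounds, measured as 665/615 nm time-resolved FRET ratio after sequential 30 min room-temperature incubations.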
# [6] = target: T1, Tyrosine-protein phosphatase non-receptor type substrate 1 (Homo sapiens) + Leukocyte surface antigen CD47 (Homo sapiens); test: CD47-SIRPalpha protein protein interaction - HTRF assay qHTS validation (AID 1347058; active means well fitted curve in the direction sought with a large enough effect in the signal ratio, not every such curve was filed as active; the % refers to the signal ratio; further: series mostly up to about 38 µM)
# Method in brief: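 Soluble extracellular domains (6His-CD47, Avi-tag-biotinylated SIRPalpha) in PBS pH 7.4 with 0.05% IGEPAL CA-630. Compounds were preincubated 30 min at RT with CD47 and anti-His-Eu, then SIRPalpha and SAV-XL665 were added. TR-FRET 665/615 ratio.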
# [7] = target: T1, Tyrosine-protein phosphatase non-receptor type substrate 1 (Homo sapiens) + Leukocyte surface antigen CD47 (Homo sapiens); test: CD47-SIRPalpha protein protein interaction - Alpha assay qHTS validation (AID 1347059);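 further: bead proximity luminescence from CD47 binding SIRPalpha after compound preincubation with SIRPalpha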
# Method in brief: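 SIRPalpha-biotin 25 nM + cpd, 30 min RT, dark; add CD47-His 12.5 nM, 30 min; add Ni-NTA/SAV beads 10 ug/mL, 30 min; AlphaScreen. Buffer PBS pH 7.4 + 0.05% IGEPAL CA-630. Non-biotinylated SIRPalpha as control inhibitor.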
# [8] = target: Parathyroid hormone/parathyroid hormone-related peptide receptor (Homo sapiens) (UniProt Q03431); test: qHTS for PTHR1 Agonists: Optimization Screen against the NCGC LOPAC library (AID 1347079);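 further: GloSensor cAMP luminescence in HEK-293 GP2 cells expressing human PTHR1 with IBMX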
# Sequence of Parathyroid hormone/parathyroid hormone-related peptide receptor (Homo sapiens) (Q03431 whole entry, looked up): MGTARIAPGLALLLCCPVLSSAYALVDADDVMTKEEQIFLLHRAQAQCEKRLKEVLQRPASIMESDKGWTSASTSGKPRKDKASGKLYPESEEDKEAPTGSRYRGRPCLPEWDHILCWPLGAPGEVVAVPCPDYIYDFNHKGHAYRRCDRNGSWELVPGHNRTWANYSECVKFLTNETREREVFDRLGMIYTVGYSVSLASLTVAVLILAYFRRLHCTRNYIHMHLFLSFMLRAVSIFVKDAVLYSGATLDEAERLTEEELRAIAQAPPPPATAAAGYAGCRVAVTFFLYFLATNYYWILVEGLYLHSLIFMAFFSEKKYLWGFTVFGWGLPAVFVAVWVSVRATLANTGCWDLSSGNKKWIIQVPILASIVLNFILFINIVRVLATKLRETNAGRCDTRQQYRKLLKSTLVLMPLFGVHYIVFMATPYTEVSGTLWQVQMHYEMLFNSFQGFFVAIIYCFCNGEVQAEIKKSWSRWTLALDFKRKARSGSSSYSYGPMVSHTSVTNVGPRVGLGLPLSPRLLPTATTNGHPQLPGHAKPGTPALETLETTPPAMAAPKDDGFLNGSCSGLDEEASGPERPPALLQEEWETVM
# Method in brief: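 Signal increase flags agonism. GP2 cells, derived from HEK-293, express human PTHR1 and a GloSensor cAMP construct.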
# [9] = target: Atrial natriuretic peptide receptor 1 (Homo sapiens) (UniProt P16066); test: Natriuretic polypeptide receptor (hNpr1) antagonism - Pilot screen (AID 1347049; calls by dose curve;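 further: agonist-evoked cGMP luminescence read 20 min after hNppA addition; series mostly up to about 58 µM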)
# Sequence of Atrial natriuretic peptide receptor 1 (Homo sapiens) (P16066 whole entry, looked up): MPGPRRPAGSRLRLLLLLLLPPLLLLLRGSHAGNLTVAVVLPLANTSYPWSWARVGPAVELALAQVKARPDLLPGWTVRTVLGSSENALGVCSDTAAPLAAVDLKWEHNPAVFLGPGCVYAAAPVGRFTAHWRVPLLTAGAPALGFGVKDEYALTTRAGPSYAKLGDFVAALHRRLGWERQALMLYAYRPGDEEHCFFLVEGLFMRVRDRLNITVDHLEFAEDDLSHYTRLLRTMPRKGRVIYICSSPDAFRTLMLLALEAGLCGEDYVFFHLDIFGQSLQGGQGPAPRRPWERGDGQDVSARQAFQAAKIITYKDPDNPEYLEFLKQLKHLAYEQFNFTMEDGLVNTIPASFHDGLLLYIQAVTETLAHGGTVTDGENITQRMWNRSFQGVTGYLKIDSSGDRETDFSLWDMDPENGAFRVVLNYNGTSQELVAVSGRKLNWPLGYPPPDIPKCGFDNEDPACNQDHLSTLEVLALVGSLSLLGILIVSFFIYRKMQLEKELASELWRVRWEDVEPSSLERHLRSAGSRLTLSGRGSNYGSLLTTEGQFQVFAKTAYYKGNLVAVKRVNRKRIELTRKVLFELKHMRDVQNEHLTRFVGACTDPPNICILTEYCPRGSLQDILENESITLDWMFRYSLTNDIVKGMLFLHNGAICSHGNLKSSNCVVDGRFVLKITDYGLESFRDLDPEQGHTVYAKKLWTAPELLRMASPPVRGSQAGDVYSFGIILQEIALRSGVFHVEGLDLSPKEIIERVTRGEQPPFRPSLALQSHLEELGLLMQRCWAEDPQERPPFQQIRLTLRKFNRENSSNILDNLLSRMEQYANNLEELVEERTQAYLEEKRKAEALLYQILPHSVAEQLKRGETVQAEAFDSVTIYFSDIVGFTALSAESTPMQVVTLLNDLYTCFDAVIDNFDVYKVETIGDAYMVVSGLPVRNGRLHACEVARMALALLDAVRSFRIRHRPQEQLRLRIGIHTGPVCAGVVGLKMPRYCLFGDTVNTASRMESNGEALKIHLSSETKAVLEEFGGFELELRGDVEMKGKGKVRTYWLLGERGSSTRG
# Method in brief: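 cGMP-sensor HEK293/hNpr1 cells, 1500/well, plated overnight at 37C. 2% GloSensor reagent, 2 h RT. Compound (23 nL pin transfer) 30 min RT, baseline luminescence pre-read. 0.1 nM hNppA, 20 min RT, post-read.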
# [10] = qHTS assay to identify small molecule inhibitors of chordoma cells - UCH-1 (AID 1259355); further: nearly all actives have a fitted effect of over 55% in size; further: potency means the concentration at half of the fitted maximal effect; series mostly up to about 46 µM
# Method in brief: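 Screening used approved and investigational drugs in 15-point titration against 800 seeded cells per well. A fixed combination of auranofin with camptothecin, doxorubicin, rubitecan and topotecan followed compound addition, and growth was scored by CellTiter-Glo after 48hr.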
# [11] = qHTS assay to identify small molecule inhibitors of chordoma cells - UCH-2 (AID 1259356); further: potency means the concentration at half of the fitted maximal effect
# [12] = P-glycoprotein substrates identified in KB-3-1 adenocarcinoma cell line, qHTS therapeutic library screen (AID 1346986); further: nearly all actives have a fitted effect of over 60% in size
# Method in brief: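 Viability by CellTiter-Glo after 72 h compound exposure at 37 degree C, 5% CO2. Cytotoxic call: curve class -1.1 to -2.4, maximum response >50%, AC50 < 10 uM, compared across KB-3-1 and P-gp-overexpressing KB-8-5-11.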
# [13] = P-glycoprotein substrates identified in KB-8-5-11 adenocarcinoma cell line, qHTS therapeutic library screen (AID 1346987); further: nearly all actives have a fitted effect of over 65% in size; further: potency means the concentration at half of the fitted maximal effect
# Method in brief: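 Human cervical adenocarcinoma KB-8-5-11 cells, selected in colchicine to over-express P-gp and assayed without it, were exposed for 72 h to titrated compounds. An ATP-based luminescent viability signal gave AC50.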
# [14] = Natriuretic polypeptide receptor (hNpr1) antagonism - Pilot counterscreen GloSensor control cell line (AID 1347045; calls by dose curve; further: series mostly up to about 38 µM)
# Method in brief: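 The SNP-driven cGMP luminescence signal (50 uM, 20 min, room temperature) was measured in GloSensor HEK293 control cells. Compounds were tested as a LOPAC titration series and preincubated for 30-50 min.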
# [15] = target: Atrial natriuretic peptide receptor 2 (Homo sapiens) (UniProt P20594); test: Natriuretic polypeptide receptor (hNpr2) antagonism - Pilot subtype selectivity assay (AID 1347050; calls by dose curve)
# Sequence of Atrial natriuretic peptide receptor 2 (Homo sapiens) (P20594 whole entry, looked up): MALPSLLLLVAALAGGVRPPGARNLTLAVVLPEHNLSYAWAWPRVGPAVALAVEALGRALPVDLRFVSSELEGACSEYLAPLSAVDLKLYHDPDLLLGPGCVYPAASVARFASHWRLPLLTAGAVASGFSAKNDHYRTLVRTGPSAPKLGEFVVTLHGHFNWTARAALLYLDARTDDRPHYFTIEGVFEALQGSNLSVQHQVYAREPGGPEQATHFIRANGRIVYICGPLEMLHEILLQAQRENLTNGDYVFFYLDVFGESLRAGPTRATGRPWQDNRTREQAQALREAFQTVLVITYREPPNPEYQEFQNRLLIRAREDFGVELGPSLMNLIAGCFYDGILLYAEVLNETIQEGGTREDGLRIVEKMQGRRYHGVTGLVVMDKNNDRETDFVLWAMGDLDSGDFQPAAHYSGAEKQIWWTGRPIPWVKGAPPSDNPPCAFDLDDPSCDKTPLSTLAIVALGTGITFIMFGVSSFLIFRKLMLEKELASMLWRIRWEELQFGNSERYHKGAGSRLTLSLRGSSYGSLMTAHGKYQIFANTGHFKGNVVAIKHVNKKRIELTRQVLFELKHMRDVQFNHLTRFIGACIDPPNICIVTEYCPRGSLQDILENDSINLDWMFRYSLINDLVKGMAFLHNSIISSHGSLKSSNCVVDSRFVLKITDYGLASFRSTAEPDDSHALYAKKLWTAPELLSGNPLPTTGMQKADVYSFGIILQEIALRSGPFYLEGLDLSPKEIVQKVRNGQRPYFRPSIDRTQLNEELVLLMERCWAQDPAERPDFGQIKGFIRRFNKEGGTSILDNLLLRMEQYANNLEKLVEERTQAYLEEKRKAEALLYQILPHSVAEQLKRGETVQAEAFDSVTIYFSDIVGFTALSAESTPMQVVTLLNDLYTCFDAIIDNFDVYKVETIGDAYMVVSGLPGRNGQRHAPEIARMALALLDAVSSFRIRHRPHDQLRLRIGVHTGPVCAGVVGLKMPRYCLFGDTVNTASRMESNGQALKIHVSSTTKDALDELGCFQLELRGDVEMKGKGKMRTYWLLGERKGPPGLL
# Method in brief: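 Luminescence from a genetically encoded cGMP luciferase biosensor in hNpr2-expressing HEK293 cells is read before and 20 min after adding 1 nM hNppC. Test compounds, in interplate 1:5 titrations, are added 30-50 min ahead of the agonist.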
compound,measurement,setting,value
O=C(O)/C=C\C(=O)O,Potency,[1],inactive
same,Potency,[2],inactive
same,Potency,[3],inactive
same,Potency,[4],inactive
S=c1[nH]c2ccccc2s1,Potency,[1],inactive
same,Potency,[2],inactive
same,Potency,[4],inactive
O=c1[nH]c2cc(C(F)(F)F)ccc2n1-c1cc(C(F)(F)F)ccc1O,Potency,[1],inactive
same,Potency,[2],inactive
same,Potency,[5],inactive
same,outcome,[6],inactive
same,Potency,[7],inactive
same,Potency,[8],inactive
O=C(CS)Nc1ccccc1,Potency,[1],inactive
same,Potency,[2],inactive
same,Potency,[3],inactive
Fc1ccc(C(OCCCc2cnc[nH]2)c2ccc(F)cc2)cc1,Potency,[1],inactive
same,Potency,[9],inactive
same,Potency,[2],inactive
same,Potency,[5],inactive
same,outcome,[6],inactive
same,Potency,[8],inactive
OCC1O[C@H](O)C(Cl)C(O)C1O (stereo partly drawn),Potency,[1],inactive
same,Potency,[9],inactive
same,Potency,[2],inactive
same,Potency,[5],inactive
same,Potency,[7],inactive
same,Potency,[8],inactive
Ic1ccc(N2CCN(Cc3c[nH]c4ncccc34)CC2)cc1,Potency,[1],inactive
same,Potency,[8],inactive
Fc1cccc(/C=N/N=C/c2cccc(F)c2)c1,Potency,[1],inactive
same,Potency,[9],inactive
same,Potency,[5],inactive
same,outcome,[6],inactive
same,Potency,[8],inactive
NS(=O)(=O)C#Cc1ccccc1,Potency,[1],inactive
same,Potency,[5],inactive
same,outcome,[6],inactive
same,Potency,[7],inactive
same,Potency,[8],inactive
Cc1cc2c(cc1Cl)N(C(=O)Nc1ccc(Oc3cccnc3C)nc1)CC2,Potency,[1],inactive
same,Potency,[5],inactive
same,outcome,[6],inactive
same,Potency,[7],inactive
same,Potency,[8],inactive
CN=c1nc(-c2ccccc2)n(-c2ccccc2)s1,Potency,[1],inactive
same,Potency,[2],inactive
same,Potency,[5],inactive
same,outcome,[6],inactive
CC12C(=O)OC(=O)C1(C)C1CCC2O1 (stereo not drawn),Potency,[1],inactive
same,Potency,[2],3.98 µM (active)
same,Potency,[5],inactive
same,outcome,[6],inactive
same,Potency,[7],inactive
same,Potency,[8],inactive
C[N+]1(C)C2CC(OC(=O)[C@H](CO)c3ccccc3)CC1C1OC12 (stereo partly drawn),Potency,[1],inactive
same,Potency,[2],inactive
same,Potency,[5],inactive
same,outcome,[6],inactive
same,Potency,[7],inactive
same,Potency,[8],inactive
O=Nc1ccc2oc(=O)ccc2c1,Potency,[1],inactive
same,Potency,[9],inactive
same,Potency,[2],inactive
same,Potency,[5],inactive
same,Potency,[7],inactive
same,Potency,[8],inactive
CN1CCc2ccccc2Cc2[nH]c3ccccc3c2CC1,Potency,[1],inactive
same,Potency,[9],inactive
same,Potency,[2],inactive
same,Potency,[5],inactive
same,Potency,[8],inactive
NCCO,Potency,[1],inactive
same,Potency,[2],inactive
same,Potency,[3],inactive
same,Potency,[4],inactive
O=Cc1ccc(O)c(O)c1O,Potency,[1],inactive
same,Potency,[2],inactive
same,Potency,[3],inactive
same,Potency,[4],inactive
CCCCCC(O)c1cccc(OCc2ccc3ccccc3n2)c1 (stereo not drawn),Potency,[1],inactive
same,Potency,[8],inactive
CC1(C)[C@@H](O)CC[C@]2(C)[C@H]3C(=O)C=C4[C@@H]5C[C@@](C)(C(=O)O)CC[C@]5(C)CC[C@@]4(C)[C@]3(C)CC[C@@H]12,Potency,[10],inactive
same,Potency,[11],inactive
same,Potency,[12],inactive
C=CCN1C(=O)C(CC(C)C)NC1=S (stereo not drawn),Potency,[10],inactive
same,Potency,[11],inactive
same,Potency,[13],inactive
Cc1onc(-c2c(F)cccc2Cl)c1C(=O)N[C@@H]1C(=O)N2[C@@H]1SC(C)(C)[C@@H]2C(=O)O,Potency,[10],inactive
same,Potency,[11],inactive
same,Potency,[12],inactive
same,Potency,[13],inactive
COc1cc(/C=C/C(=O)CC(=O)/C=C/c2ccc(O)c(OC)c2)ccc1O,Potency,[10],inactive
same,Potency,[11],inactive
C=C(Nc1ccc(OCC)cc1)Nc1ccc(OCC)cc1,Potency,[10],inactive
same,Potency,[11],inactive
same,Potency,[13],inactive
O=C(O)/C=C/C(O)c1ccc(Cl)cc1 (stereo not drawn),Potency,[10],inactive
same,Potency,[11],inactive
same,Potency,[13],inactive
same,Potency,[14],inactive
same,Potency,[15],inactive
CC(=O)O[C@H]1C[C@@]2(C)[C@@H](C[C@@H](O)[C@H]3[C@@]4(C)CC[C@@H](O)[C@@H](C)[C@@H]4CC[C@@]32C)/C1=C(\CCC=C(C)C)C(=O)O,Potency,[10],inactive
same,Potency,[11],inactive
same,Potency,[12],inactive
CC1(C)C[C@@H]1C(=O)N/C(=C\CCCCSC[C@H](N)C(=O)O)C(=O)O,Potency,[10],inactive
same,Potency,[11],inactive
same,Potency,[13],inactive
CC1(C)S[C@@H]2[C@H](NC(=O)[C@H](NC(=O)N3CCN(S(C)(=O)=O)C3=O)c3ccccc3)C(=O)N2[C@H]1C(=O)O,Potency,[10],inactive
same,Potency,[11],inactive
same,Potency,[12],inactive
COc1cc(CNC(=O)CCCC/C=C/C(C)C)ccc1O,Potency,[10],inactive
same,Potency,[11],inactive
same,Potency,[12],inactive
C[C@H](O)[C@H](O)[C@H]1CNc2nc(N)[nH]c(=O)c2N1,Potency,[10],inactive
same,Potency,[11],inactive
same,Potency,[12],inactive
same,Potency,[13],inactive
CO[C@H]1C[C@@H]2CC[C@@H](C)[C@@](O)(O2)C(=O)C(=O)N2CCCC[C@H]2C(=O)O[C@H]([C@H](C)C[C@@H]2CC[C@@H](O)[C@H](OC)C2)CC(=O)[C@H](C)C=C(C)[C@@H](O)[C@@H](OC)C(=O)[C@H](C)C[C@H](C)/C=C/C=CC=C1C,Potency,[10],inactive
same,Potency,[11],inactive
CC1(C)S[C@@H]2[C@H](NC(=O)[C@H](N)c3ccc(O)cc3)C(=O)N2[C@H]1C(=O)O,Potency,[10],inactive
same,Potency,[11],inactive
same,Potency,[13],inactive
O=C1CC[C@@H](C(=O)N2CSC[C@H]2C(=O)O)N1 ([pGlu]-[Thz]-OH),Potency,[10],inactive
same,Potency,[11],inactive
same,Potency,[12],inactive
same,Potency,[13],inactive
CC(=O)[C@]1(O)Cc2c(O)c3c(c(O)c2[C@@H](O[C@H]2C[C@H](N)[C@H](O)[C@H](C)O2)C1)C(=O)c1c(O)cccc1C3=O,Potency,[10],1.58 µM (active)
same,Potency,[11],20.6 µM (active)
same,Potency,[13],5.17 µM (active) and 4.11 µM (active)
O=C(O)COc1ccc(C(=O)c2cccs2)c(Cl)c1Cl,Potency,[10],inactive
same,Potency,[11],inactive
same,Potency,[13],inactive
